Experiment [1] concerns the target Nuclear receptor coactivator 3 (Homo sapiens) (UniProt Q9Y6Q9). The experiment is described as follows: NCOA3 GAL4-fusion reporter inhibition – cell-based, luminescence, quadruplicate, confirmation (AID 588792;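 active = mean inhibition over 43.08%, the solvent-only control mean plus 3 SD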;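 also: 0% = DMSO treated cells and 100% = gossypol at 36 µM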). To be noted: HEK293 GAL4-SRC3 luciferase reporter, at 3.6 µM, active compounds read high. For orientation: Reporter assays use an easily measured gene product as a stand-in for the process of interest.

For experiment [2], the system named is transactivating tegument protein VP16 (Human herpesvirus 1), Gal4-VP16 luciferase reporter. The experiment is described as follows: repression of VP16-driven luciferase reporter – cell-based, luminescence, high throughput, counter-screen for SRC3 inhibitor project (AID 588794; in the data active = inhibition above about 30%). Conditions: mammalian cells, at 3.6 µM, active compounds read high.
For experiment [3], the target named is Nuclear receptor coactivator 1 (Homo sapiens) (UniProt Q15788). Put plainly: NCOA1 GAL4-fusion reporter inhibition – cell-based, luminescence, quadruplicate, confirmation (AID 588820;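 active = mean inhibition above 46.68%, the untreated control wells mean plus 3 SD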;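 also: 0% = DMSO wells and 100% = gossypol 36 µM treated wells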). To be noted: HEK293 GAL4-SRC1 luciferase reporter, at 3.6 µM, active compounds read high.
Experiment [4] is described as follows: repression of VP16-driven luciferase reporter – cell-based, luminescence, high throughput, counter-screen for SRC1 inhibitor project (AID 588824). Conditions: cell-based VP16 transactivation luciferase luminescence; at 3.6 µM; active compounds read high.
A short description of experiment [5]: StAR promoter reporter inhibitors, counter-screen for LRH-1 inverse agonist project, cell-based, luminescence, high throughput (AID 651611; in the data active = inhibition above about 28%). To be noted: StAR promoter luciferase reporter counterscreen, at 3.6 µM, active compounds read high. Background: Counterscreens check selectivity or assay interference.
Experiment [6] concerns the target Nuclear receptor subfamily 5 group A member 2 (Homo sapiens) (UniProt O00482). Put plainly: NR5A2 activity suppression in reporter cells – cell-based, luminescence, confirmation (AID 651613; in the data active = inhibition above about 42%;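 also: HEK293T cells co-transfected with LRH-1 and StAR promoter luciferase reporter; 0% = vehicle wells and 100% = parental cells lacking receptor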). To be noted: cell-based LRH-1 luciferase reporter, inverse agonism; at 3.6 µM; active compounds read high.
In experiment [7] the target is Steroidogenic factor 1 (Homo sapiens) (UniProt Q13285). Put plainly: inverse agonism at SF1 nuclear receptor – cell-based, luminescence, high throughput, counter-screen for LRH-1 inverse agonist project (AID 651614; in the data active = inhibition above about 44%;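 also: cells cotransfected with StAR promoter reporter and SF1 expression vector; 0% = vehicle on cells with receptor and 100% = vehicle on cells lacking receptor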). Conditions: cell-based SF1 luciferase reporter, at 3.6 µM, active compounds read high.
Experiment [8] can be described thus: compounds suppressing VP16-driven luciferase signal – cell-based, luminescence, high throughput, counter-screen for LRH-1 inverse agonist project (AID 651615; in the data active = inhibition above about 33%). Conditions: Gal4-VP16 luciferase reporter cells, at 3.6 µM, active compounds read high.
For experiment [9], the system named is transactivating tegument protein VP16 (Human herpesvirus 1). The experiment is described as follows: compounds suppressing VP16-driven luciferase signal – cell-based, luminescence, single concentration, counter-screen for SRC2 inhibitor project (AID 652007; in the data active = inhibition above about 36%). Conditions: cell-based VP16 transactivation luciferase reporter, at 8.9 µM, active compounds read high.
The target in experiment [10] is Nuclear receptor coactivator 2 (Homo sapiens) (UniProt Q15596). The experiment is described as follows: inhibition of GAL4-SRC2 driven luciferase expression – cell-based, luminescence, HEK293, triplicate, confirmation (AID 652008;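 active = mean inhibition above 46.5%, the solvent-only control mean plus 3 SD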;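 also: 0% = DMSO-treated cells and 100% = Gossypol at 36 µM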). To be noted: HEK293 GAL4-SRC2 luciferase reporter, at 8.9 µM, active compounds read high.

Structures are written as SMILES. Unmarked numbers belong to inactive results. Activity calls are given as the source filed them. Rule as the data show it, unless noted: active = inhibition above about 25%; inactive = the rest.

Nuclear receptor coactivator 1 (Homo sapiens), sequence (Q15788 whole entry, looked up, the tested form may be a part): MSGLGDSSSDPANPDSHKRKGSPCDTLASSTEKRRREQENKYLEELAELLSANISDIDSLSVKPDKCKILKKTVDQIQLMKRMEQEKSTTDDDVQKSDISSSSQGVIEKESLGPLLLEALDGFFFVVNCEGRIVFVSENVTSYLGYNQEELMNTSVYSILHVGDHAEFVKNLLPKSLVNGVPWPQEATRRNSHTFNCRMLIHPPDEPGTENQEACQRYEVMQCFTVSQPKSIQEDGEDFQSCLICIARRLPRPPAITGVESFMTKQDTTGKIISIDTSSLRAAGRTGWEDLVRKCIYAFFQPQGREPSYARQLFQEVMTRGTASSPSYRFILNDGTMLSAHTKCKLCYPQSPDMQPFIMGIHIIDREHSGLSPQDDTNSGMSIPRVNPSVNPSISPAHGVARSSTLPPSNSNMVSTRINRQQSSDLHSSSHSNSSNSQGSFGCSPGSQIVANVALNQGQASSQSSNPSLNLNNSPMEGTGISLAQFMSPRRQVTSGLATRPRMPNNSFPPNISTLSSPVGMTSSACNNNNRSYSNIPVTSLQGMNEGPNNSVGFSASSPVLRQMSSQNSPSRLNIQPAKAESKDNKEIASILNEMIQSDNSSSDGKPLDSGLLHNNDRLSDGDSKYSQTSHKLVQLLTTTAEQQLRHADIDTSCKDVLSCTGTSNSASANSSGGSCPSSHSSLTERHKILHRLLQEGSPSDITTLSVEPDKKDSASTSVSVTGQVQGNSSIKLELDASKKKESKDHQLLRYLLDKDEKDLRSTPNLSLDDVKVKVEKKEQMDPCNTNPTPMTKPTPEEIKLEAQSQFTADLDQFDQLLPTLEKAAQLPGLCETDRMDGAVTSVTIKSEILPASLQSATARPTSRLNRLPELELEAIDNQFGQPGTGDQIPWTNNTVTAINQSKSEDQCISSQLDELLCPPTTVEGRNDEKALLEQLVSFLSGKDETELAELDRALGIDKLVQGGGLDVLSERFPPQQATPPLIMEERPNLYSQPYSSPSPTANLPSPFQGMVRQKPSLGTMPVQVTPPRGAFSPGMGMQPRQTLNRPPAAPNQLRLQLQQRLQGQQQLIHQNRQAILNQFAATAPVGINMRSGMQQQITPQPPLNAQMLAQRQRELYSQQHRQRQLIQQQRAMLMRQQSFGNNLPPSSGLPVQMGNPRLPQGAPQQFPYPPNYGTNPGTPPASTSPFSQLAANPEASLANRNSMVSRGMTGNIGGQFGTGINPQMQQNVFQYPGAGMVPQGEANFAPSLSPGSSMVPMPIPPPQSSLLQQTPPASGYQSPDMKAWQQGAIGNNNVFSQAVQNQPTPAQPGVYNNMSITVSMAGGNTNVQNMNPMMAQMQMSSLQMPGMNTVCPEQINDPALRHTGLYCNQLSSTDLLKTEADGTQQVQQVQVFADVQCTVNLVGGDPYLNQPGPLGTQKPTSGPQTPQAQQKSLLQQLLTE
Nuclear receptor coactivator 3 (Homo sapiens), sequence (Q9Y6Q9 whole entry, looked up, the tested form may be a part): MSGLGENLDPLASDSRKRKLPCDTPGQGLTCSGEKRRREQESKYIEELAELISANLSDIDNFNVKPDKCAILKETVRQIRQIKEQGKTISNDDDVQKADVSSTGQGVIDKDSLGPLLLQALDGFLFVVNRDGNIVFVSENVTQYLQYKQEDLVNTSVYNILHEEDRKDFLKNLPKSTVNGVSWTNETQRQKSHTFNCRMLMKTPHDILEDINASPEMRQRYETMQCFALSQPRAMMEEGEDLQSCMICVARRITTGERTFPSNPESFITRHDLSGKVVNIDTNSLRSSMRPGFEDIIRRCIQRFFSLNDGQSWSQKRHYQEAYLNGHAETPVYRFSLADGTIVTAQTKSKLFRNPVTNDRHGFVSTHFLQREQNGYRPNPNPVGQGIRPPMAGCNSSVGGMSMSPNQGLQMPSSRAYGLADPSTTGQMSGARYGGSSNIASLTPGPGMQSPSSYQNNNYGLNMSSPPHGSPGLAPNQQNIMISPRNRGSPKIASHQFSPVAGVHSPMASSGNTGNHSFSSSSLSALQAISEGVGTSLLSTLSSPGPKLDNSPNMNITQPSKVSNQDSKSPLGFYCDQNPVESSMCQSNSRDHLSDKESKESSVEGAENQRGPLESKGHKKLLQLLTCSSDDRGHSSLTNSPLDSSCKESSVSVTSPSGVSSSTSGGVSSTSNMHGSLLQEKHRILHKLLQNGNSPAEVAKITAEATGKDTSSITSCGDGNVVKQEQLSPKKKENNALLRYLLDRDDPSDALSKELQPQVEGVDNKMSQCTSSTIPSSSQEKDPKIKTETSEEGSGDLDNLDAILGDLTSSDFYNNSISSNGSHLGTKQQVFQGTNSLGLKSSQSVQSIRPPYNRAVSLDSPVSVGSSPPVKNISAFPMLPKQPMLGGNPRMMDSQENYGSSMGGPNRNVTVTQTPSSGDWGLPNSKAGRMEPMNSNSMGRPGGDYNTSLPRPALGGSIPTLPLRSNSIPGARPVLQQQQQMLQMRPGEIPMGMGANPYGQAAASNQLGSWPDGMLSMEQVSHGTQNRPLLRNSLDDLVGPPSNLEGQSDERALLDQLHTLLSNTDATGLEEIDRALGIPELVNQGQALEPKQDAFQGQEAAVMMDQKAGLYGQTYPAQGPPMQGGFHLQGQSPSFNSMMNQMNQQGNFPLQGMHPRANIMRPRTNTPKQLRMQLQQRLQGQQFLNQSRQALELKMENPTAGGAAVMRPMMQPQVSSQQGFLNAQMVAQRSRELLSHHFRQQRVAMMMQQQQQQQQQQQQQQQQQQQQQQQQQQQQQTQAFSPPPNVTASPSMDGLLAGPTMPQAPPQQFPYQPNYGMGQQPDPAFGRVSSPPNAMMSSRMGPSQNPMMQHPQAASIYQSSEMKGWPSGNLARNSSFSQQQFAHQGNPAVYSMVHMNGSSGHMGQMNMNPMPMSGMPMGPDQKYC
Steroidogenic factor 1 (Homo sapiens), sequence (Q13285 whole entry, looked up, the tested form may be a part): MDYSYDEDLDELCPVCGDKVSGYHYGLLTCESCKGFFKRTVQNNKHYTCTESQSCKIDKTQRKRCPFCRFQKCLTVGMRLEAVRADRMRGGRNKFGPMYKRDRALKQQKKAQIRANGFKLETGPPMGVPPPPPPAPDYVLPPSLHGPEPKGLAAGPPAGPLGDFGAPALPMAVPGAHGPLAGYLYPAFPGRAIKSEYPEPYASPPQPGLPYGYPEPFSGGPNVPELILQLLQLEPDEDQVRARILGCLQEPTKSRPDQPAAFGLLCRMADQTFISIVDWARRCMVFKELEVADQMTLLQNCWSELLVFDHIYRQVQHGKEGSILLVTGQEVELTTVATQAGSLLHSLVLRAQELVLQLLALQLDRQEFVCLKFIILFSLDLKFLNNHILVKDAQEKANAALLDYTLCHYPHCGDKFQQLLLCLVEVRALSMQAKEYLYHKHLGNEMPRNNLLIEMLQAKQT
Nuclear receptor subfamily 5 group A member 2 (Homo sapiens), sequence (O00482 whole entry, looked up): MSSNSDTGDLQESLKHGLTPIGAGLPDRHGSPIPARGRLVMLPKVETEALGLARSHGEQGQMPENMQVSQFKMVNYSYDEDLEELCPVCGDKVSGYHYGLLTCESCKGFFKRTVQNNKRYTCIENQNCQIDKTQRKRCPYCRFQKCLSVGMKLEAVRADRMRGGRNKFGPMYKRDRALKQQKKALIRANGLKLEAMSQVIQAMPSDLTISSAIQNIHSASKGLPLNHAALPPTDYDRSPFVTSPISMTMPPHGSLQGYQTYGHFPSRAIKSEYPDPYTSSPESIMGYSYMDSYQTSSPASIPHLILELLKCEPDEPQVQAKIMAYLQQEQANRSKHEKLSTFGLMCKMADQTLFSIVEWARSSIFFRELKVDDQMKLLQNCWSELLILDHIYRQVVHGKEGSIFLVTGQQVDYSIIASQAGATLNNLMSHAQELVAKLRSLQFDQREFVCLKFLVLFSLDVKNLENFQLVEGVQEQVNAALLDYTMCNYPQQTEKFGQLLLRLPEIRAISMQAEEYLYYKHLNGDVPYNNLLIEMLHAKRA

A word on the inhibition: it is the relative decrease from the control value, in per cent. As for `COc1cccc(C(c2nnnn2Cc2ccccc2)N2CCC(n3c(=O)[nH]c4ccccc43)CC2)c1OC` (centres undefined), the inhibition is 25.4% in experiment [1], 8.5% in [2], -25.2% in experiment [3] and 20.2% in experiment [4].

As for `O=c1[nH]c2ccccc2n1C1CCN(C(c2cc3ccccc3o2)c2nnnn2Cc2ccccc2)CC1` (centres undefined), the inhibition was 59.9% (active) in [1], 9.7% in experiment [2], -16% in experiment [3] and 11.7% in experiment [4].

In the case of `Cc1c2ccncc2c(C)c2c1[nH]c1ccccc12`, the inhibition was 24% in experiment [1], 45.9% (active) in experiment [2], 25.6% in experiment [3] and 42.1% (active) in [4].

For `C=C1C(=O)[C@@]23C[C@H]4[C@@H]5[C@@]6(C)CCC[C@@]57[C@@H]2[C@@H](O)[C@@H]1C[C@H]3[C@H]7N4C6`, the inhibition in [1] was 3.71%; in experiment [2], 22%; in [3] it was 26.6%; in experiment [4], 20.9%.

For `Cc1ccc(-c2cc(-c3ccc(C)cc3)[n+](C)o2)cc1`, the inhibition is 62.4% (active) in experiment [1]; 47.2% (active) in [2]; -3.35% in experiment [3]; 47.1% (active) in experiment [4]; 27.6% in [5]; 78.7% (active) in experiment [6]. Moreover, the inhibition was 65.7% (active) in experiment [7] and 67.3% (active) in [8].

Consider `CC(C)CC(NC(=O)CCCNC(=O)CCC(=O)OC1O[C@H]2OC3(C)CC[C@H]4[C@H](C)CCC(C1C)C24OO3)C(=O)O` (some centres undefined), for which the inhibition in experiment [1] is 54.4% (active); in [2], 77.2% (active); in experiment [3], 53.3% (active); in [4] it was 76.9% (active); in experiment [5], 72.2% (active); in experiment [6], 101% (active). In addition, the figures for the inhibition in [7] and in [8] were 91% (active) and 86.4% (active), respectively.

On to `CN(C)c1ccc(C(=O)N/N=C/C23CC[C@@H](O)CC2(O)CC[C@@H]2[C@@H]3CCC3(C)C(C4=CC(=O)OC4)CCC23O)cc1` (some centres undefined), for which the inhibition in experiment [1] is 1.62%; in experiment [2], 23.4%; in experiment [3], -57.9%; in [4] it was 7.1%.

As for `Cc1cccc(C)c1-n1nnnc1C(c1cc2ccccc2o1)N1CCC(n2c(=O)[nH]c3ccccc32)CC1` (centres undefined), the inhibition in [1] is 23.8%; in experiment [2], 41.3% (active); in experiment [3], 7.31%; in experiment [4], 25.9% (active).

Turning to `O=c1[nH]c2ccccc2n1C1CCN(C(CCc2ccccc2)c2nnnn2C2CCCCC2)CC1` (centres undefined), the inhibition is 11.8% in experiment [1], 12.5% in experiment [2], 2.31% in experiment [3] and -5.85% in experiment [4].

With `Cc1ccccc1-[n+]1c(-c2ccccc2)cc(-c2ccccc2)cc1-c1ccccc1`, the inhibition in experiment [1] is 69.8% (active); in [2], 86% (active); in [3] it was 71.6% (active); in [4] it was 84.6% (active); in [5], 83.2% (active); in [6], 109% (active). Further, the inhibition was 95.3% (active) in experiment [7] and 94.7% (active) in experiment [8].

Turning to `Cc1cc(-c2ccccc2)cc(-c2ccccc2)[n+]1CCc1ccccc1`, the inhibition in experiment [1] is 37.8%; in experiment [2] it was 52.1% (active); in [3], 27.1%; in [4], 51.7% (active); in [5] it was 51.1% (active); in experiment [6], 91.6% (active). Moreover, the inhibition in experiment [7] was 75.2% (active); in experiment [8], 73.2% (active).

Turning to `CC(C)[C@H]1C(=O)O[C@H](C(C)C)C(=O)N(C)[C@@H](C(C)C)C(=O)O[C@H](C(C)C)C(=O)N(C)[C@@H](C(C)C)C(=O)O[C@H](C(C)C)C(=O)N1C`, the inhibition was 75% (active) in experiment [1], 86.1% (active) in experiment [2], 59.5% (active) in experiment [3] and 84.9% (active) in experiment [4].

Take `O=c1[nH]c2ccccc2n1C1CCN(C(c2cccc3ccccc23)c2nnnn2Cc2ccccc2)CC1` (centres undefined): the inhibition was 13.1% in [1]; 8.16% in experiment [2]; -24.4% in [3]; -4.89% in experiment [4]; 53.6% (active) in [5]; 18.9% in experiment [6]. The inhibition in [7] is 28.4%; in experiment [8], 9.13%.

As for `CN(C)c1ccc(-[n+]2c(-c3ccccc3)cc(-c3ccccc3)cc2-c2ccccc2)cc1`, the inhibition in experiment [1] was 84.6% (active); in experiment [2] it was 86.2% (active); in experiment [3], 52.3% (active); in experiment [4] it was 83.5% (active); in [5], 79.2% (active); in experiment [6], 107% (active). Moreover, the inhibition in [7] was 91.6% (active); in experiment [8], 92% (active).

On to `CCC(C)C(NC(=O)CCCNC(=O)CCC(=O)OC1O[C@H]2OC3(C)CC[C@H]4[C@H](C)CCC(C1C)C24OO3)C(=O)O` (some centres undefined), for which the inhibition in experiment [1] was 52.4% (active); in experiment [2], 77.5% (active); in experiment [3] it was 45%; in experiment [4] it was 76.4% (active); in experiment [5], 71.9% (active); in experiment [6], 101% (active). Further, the inhibition in experiment [7] was 89.8% (active); in experiment [8], 82.9% (active).

`CCC1(OC(=O)CN)C(=O)OCc2c1cc1n(c2=O)Cc2cc3ccccc3nc2-1` (centres undefined): the inhibition in [1] was 94.9% (active); in experiment [2] it was 82.8% (active); in experiment [3] it was 56.9% (active); in [4], 77.3% (active); in [5] it was 84% (active); in [6], 103% (active). Also, the inhibition in experiment [7] is 90.9% (active); in [8], 82% (active).

`COc1ccc(C[C@H]2NC[C@H](O)[C@H]2OC(C)=O)cc1`: the inhibition in experiment [1] is 98.9% (active); in experiment [2], 97.4% (active); in experiment [3], 96% (active); in [4] it was 96.7% (active); in [5], 94.4% (active); in experiment [6], 110% (active). Also, the inhibition in experiment [7] is 97.7% (active); in [8], 95.9% (active); in experiment [9] it was 79.2% (active); in experiment [10] it was 78.6% (active).

Take `COc1cc2cc(C(=O)N3CC(COS(C)(=O)=O)c4ccc(O)cc43)[nH]c2c(OC)c1OC` (centres undefined): the inhibition is 97.5% (active) in experiment [1]; 96.2% (active) in [2]; 96% (active) in [3]; 95.7% (active) in [4]; 98% (active) in [5]; 111% (active) in experiment [6]. In addition, the results for the inhibition in experiment [7] and in experiment [8] were 99.2% (active) and 98.2% (active), respectively.

(Values after PubChem BioAssay.)
